Source: PubChem BioAssay
A selection: hits, their analogues and other compounds. The true share with any hit is near 2.5%.
D2 PAM-1: positive allosteric modulators of human D2 dopamine receptor; 360,000 compounds, 0.23% hits; potentiation, % (test concentration not listed); DiscoveRx D2 beta-arrestin cells, luminescence, 90 min; 100% = 57 uM dopamine signal; P14416; in the data active = potentiation above about 50%; inconclusive = mostly about 30% to 49%
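D2 cells co-treated with compound plus 50 nM dopamine (EC20) for 90 min at 37 deg C to detect potentiation. Beta-arrestin recruitment was read as enzyme-fragment luminescence after 1 h at ambient temperature. Full response was set by 57 uM dopamine.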
D2 antagonist: antagonists of human D2 dopamine receptor; inhibition, % at 10 µM; HEK293 TREx D2 cells, calcium flux, dopamine EC80; 340,000 compounds, 2% hits; P14416; in the data active = inhibition above about 30%; inactive = below that, where a call was filed; also: 0% is about no effect
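Compounds are added to dye-loaded, induced HEK293 T-REx cells coupled to calcium release via D2; after a 3 min kinetic read an EC80 dopamine stimulus is given and fluorescence is recorded for 3 more min.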
D2 ag-1: human D2 receptor agonism in beta-arrestin assay; P14416; DiscoveRx PathHunter D2 beta-arrestin, luminescence, 90 min; 100% = 57 uM dopamine signal; activation, % (concentration not given with the values); 360,000 compounds, 0.084% hits; AID 624465; in the data active = activation above about 40%; inconclusive = between about 15% and that limit
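DiscoveRx PathHunter D2 beta-arrestin cells (2,100/well) attached overnight, then compound-stimulated 90 min at 37 C in HBSS/10 mM HEPES/0.1% Tween-20 buffer; beta-galactosidase complementation read by luminescence after 1 h at ambient temperature. Dopamine 57 uM final (EC100) as control.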
D2 PAM-2: D2 dopamine receptor (human) potentiation; P14416; HEK293 T-REx D2, calcium flux, EC20 dopamine potentiation; potentiation, % at 10 µM; 340,000 compounds, 0.34% hits; AID 485347;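 active = potentiation over 3 SD above the plate norm, cut at about 30% in these data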; also: 0% is about no effect
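Potentiation of an EC20 dopamine calcium response is measured in a force-coupled, tetracycline-inducible Hek293 Trex D2 line. Compound-only kinetic reads over 180 s flag agonists before dopamine addition.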
Anesthetic bind: candidate novel general anesthetic via apoferritin binding. P02791. 350,000 compounds, 0.074% hits. AID 485281. Potency, µM (doses to about 77.5 µM), for the others: at the top dose activity change, negative = displacement, usual class: inhibitors. apoferritin/1-aminoanthracene competitive binding, fluorescence; active = well fitted inhibition curve with a large enough effect; inconclusive = small, poorly fitted or top-dose-only effect; inactive = no such curve, though single readings can be large or run the other way; also: potency is read from the fitted curve at half-maximal effect; % is scaled to controls: 0 for no effect and ±100 for the full control effect; nearly all actives have a fitted effect of over 20% in size
Target sequence (P02791 2-175 limits assumed): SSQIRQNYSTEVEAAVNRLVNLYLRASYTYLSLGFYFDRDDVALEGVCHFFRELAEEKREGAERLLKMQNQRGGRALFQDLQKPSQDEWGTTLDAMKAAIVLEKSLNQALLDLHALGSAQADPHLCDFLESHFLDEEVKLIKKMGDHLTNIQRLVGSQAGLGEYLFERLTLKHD
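10 uM apoferritin + 50% sat. 1-AMA, PBS; cpd 10 min RT; Ex380/Em535 endpoint; normalized to free probe vs complex; 4-param Hill fit; propofol titration as pos. ctrl.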
D2 ag-2: D2 dopamine receptor (human) agonism; HEK293 T-REx D2 cells, calcium flux agonist mode; 340,000 compounds, 0.53% hits; activation, % at 2 µM;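 active = activation over 3 SD above normal in the single-dose calcium agonist read, cut at about 30% in these data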; also: 0% is about no effect
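Calcium-flux readout, 1 cycle/sec over 180 s following compound pin transfer, in inducible HEK293 Trex D2 cells (force-coupled); dopamine controls included. Positive calcium responses during this window marked compounds as potential agonists.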
* = called active by the depositor; ? = inconclusive; . = not tested or not shown.

SMILES	D2 PAM-1	D2 antagonist	D2 ag-1	D2 PAM-2	Anesthetic bind	D2 ag-2
COCCCn1c(C)nnc1SCC(=O)Nc1cccc(C)c1	-2.9	-5.2	-2.8	10.6	-3.0%	0.1
O=C(/C=C/c1ccc(OC(F)F)cc1)OCC(=O)N1CCC(c2ccccc2)=N1	3.1	38.6*	-0.6	-4.3	.	3.0
Cc1ccn(CC(C)C(=O)O)n1 (configuration not stated)	-4.5	33.9*	-3.3	-13.6	1.8%	0.7
CCOc1ccc(-c2c(C(=O)N/N=C/c3ccc(C)cc3)nnn2-c2nonc2N)cc1	-0.6	-1.9	4.9	6.1	-16.2%	39.0*
COc1ccc(OC)c(/C=C/C(=O)N(C)CC(=O)Nc2ccc(N3CCOCC3)cc2)c1	-26.8	40.4*	1.3	-7.5	.	0.7
Cc1cc2cc(CNC(=O)c3cccs3)ccc2n1C	-7.0	1.0	-2.1	-11.9	-9.6%	51.9*
O=C(Nc1ccc(F)cc1)N1CCN(C(=O)C2CCCO2)CC1 (configuration not stated)	-10.9	1.9	-1.9	-8.7	-4.3%	0.2
Cc1nc(Nc2cccc(O)c2)c2oc3ccccc3c2n1	-14.7	32.6*	2.8	0.9	-14.8%	0.9
O=C(O)CCCCCCCCc1cn(Cc2ccc(C(=O)c3ccccc3)cc2)nn1	3.4	41.6*	0.8	3.3	-22.0%	-0.2
C1=C[C@@H]2CCN(Cc3ccccc3)Cc3cccc(c32)C1	-9.7	6.2	4.8	-14.7	.	0.5
CCOC(=O)c1c(C)n(-c2ccc(C)cc2)c2ccc(OCC(O)CNCC3CCCO3)cc12 (configuration not stated)	-18.7	-4.4	-10.8	-7.5	-15.2%	0.5
CN(C)c1nc2n(c(=O)n1)CCS2	0.7	0.1	-0.4	16.2	-8.9%	0.4
COc1cc(/C=C2/SC(=S)N(Cc3ccccc3)C2=O)cc(Cl)c1O	-5.7	-11.9	-1.6	-20.5	-1.2%	71.6*
Cc1cc(C)nc(NN2C(=O)/C(=C/c3ccc(O)cc3)SC2=S)n1	-18.4	44.7*	-7.4	8.3	?	8.9
CN(C)S(=O)(=O)n1cc(/C=C(\NC(=O)c2ccccc2F)C(=O)NCCCn2ccnc2)c2ccccc21	-4.9	2.4	-4.6	-2.4	-23.6%	-0.8
CN(C)CCn1c2c(c(SCC(=O)Nc3cccc4ccccc34)nc1=O)CCCC2	-24.3	1.8	-2.4	18.0	.	-0.1
CCCCc1nc2cc(C(=O)NCCc3c(C)n[nH]c3C)ccc2o1	5.6	.	2.6	.	.	.
Nc1nc(Cl)nc2c1ncn2C1OC(CO)C(O)C1F (configuration not stated)	.	.	.	.	-2.0%	.
COc1ccc2c3c(cccc13)C(=O)CC2	-7.9	-15.1	-3.6	-10.5	64.0%	49.1*
CCOc1ccc(C(=O)N(Cc2sccc2C)C2CCS(=O)(=O)C2)cc1 (configuration not stated)	.	.	.	7.7	0.1%	0.8
CCOc1ccc(-n2c(-c3ccccc3)c[nH]c2=S)cc1	2.7	13.4	-4.8	8.1	-2.4%	-0.1
COc1ccc(Cl)cc1NC(=O)CN(C)C(=O)CCNC(=O)c1ccccc1OC	-22.3	30.6*	-2.2	-9.8	.	0.3
COc1cccc2cc(C(=O)CC3(O)C(=O)N(Cc4ccccc4)c4ccccc43)c(=O)oc12 (configuration not stated)	-1.0	5.0	-2.2	40.1*	-7.0%	0.1
Cc1nc(Nc2cccc(Cl)c2)c2oc3ccccc3c2n1	-7.1	14.1	-4.3	-10.0	2.2%	-1.5
Cc1cc(=O)c2c(o1)C(=O)c1occc1C2=O	52.2*	.	?	.	.	.
Cc1ccc(NC(=O)CSc2nc(=O)n(CCCN3CCOCC3)c3c2CCCC3)cc1F	-31.5	31.1*	-2.4	2.9	.	-2.5
CC(OC(=O)c1ccc(Cl)c(S(=O)(=O)N2CCc3ccccc32)c1)C(=O)Nc1ncc(Cl)cc1Cl (configuration not stated)	-2.2	-11.3	1.7	-0.4	5.0%	-0.6
O=c1cc(C(F)(F)F)oc2c1ccc1ccccc12	-5.5	33.7*	-1.3	4.4	-4.7%	3.3
CCOc1cc(/C=N/NC(N)=O)ccc1OC(=O)c1ccc(C)cc1	.	-17.2	.	12.0	?	-0.3
